For 17 compounds, growth results are on record in PubChem BioAssay (NCI).

What all share (test): NCI-60 one-dose screen, 48 h (100 = growth as untreated, 0 = no growth, -100 = all killed)
What all share (details): 10 µM unless noted

The test system of assay [1] is SR leukemia.
Assay [2] has as its system RPMI-8226 leukemia.
For assay [3], the system named is OVCAR-8 ovarian.
The subject of assay [4] is OVCAR-5 ovarian.
In assay [5] the test system is OVCAR-4 ovarian.
The subject of assay [6] is SK-OV-3 ovarian.
In assay [7] the test system is IGROV1 ovarian.
Assay [8] relates to OVCAR-3 ovarian.
Assay [9] has as its system HS 578T breast.
For assay [10], the system named is NCI/ADR-RES ovarian.
Assay [11] deals with T-47D breast.
The test system of assay [12] is BT-549 breast.
Assay [13] has as its system MDA-MB-435 melanoma.
Assay [14] relates to MCF7 breast.
Assay [15] deals with HCT-116 colon.
Assay [16] relates to HCC-2998 colon.
The test system of assay [17] is KM12 colon.
Assay [18] deals with SW-620 colon.

SMILES strings stand for the structures. The panel holds about 83,000 compounds, 20% with a hit somewhere; the sample as a whole holds those more often.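 Interpretation: 100, growth as untreated; towards 0, rising growth inhibition; 0, no net growth; 0 to -100, cell death. Compounds scoring below 10 were considered active.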 Unmarked numbers belong to inactive results. The source made the active and inactive calls.

Consider `O=C(Nc1nc(C(=O)N2CCN(C(c3ccccc3)c3ccccc3)CC2)cs1)c1ccc(NC2CCCCC2)c([N+](=O)[O-])c1`, for which the growth in [1] was 90.2%; in assay [2], 64.2%; in [3], 80.4%; in assay [4], 89.2%; in assay [5], 68.9%; in [6], 89.8%. The growth is 79.6% in assay [7]; 92.2% in [8]; 90.2% in assay [9]; 77% in assay [10]; 60% in assay [11]; 82.5% in assay [12]. The growth in assay [13] was 91%; in assay [14] it was 81.3%; in assay [15] it was 82.6%; in assay [16] it was 72.7%; in assay [17] it was 91.4%.

For `COc1ccc2c(c1)c(-c1nonc1-c1c[nH]c3ccc(Br)cc13)cn2C`, the growth in assay [1] is 14.6%; in [2], 45.5%; in [3], 48.2%; in assay [4] it was 55.3%; in assay [5] it was 55.1%; in [6], 58.4%. Also, the growth was 52.7% in assay [7]; 41.1% in [8]; 59.1% in assay [9]; 34.9% in assay [10]; 25.7% in assay [11]; 63.6% in assay [12]. The growth in assay [13] was 6.34% (active); in [14], 24.9%; in assay [15] it was 31.6%; in assay [16], 38.7%; in assay [17], 14.5%.

As for `CCOC(=O)C1CCN(c2ccc(N3C[C@@H](CNCc4ccc(C(=N)N)cc4)OC3=O)cc2)CC1`, the growth was 98.2% in [1]; 96.2% in assay [2]; 101% in [3]; 94.3% in assay [4]; 105% in assay [5]; 104% in [6]. Moreover, the growth in [7] is 101%; in assay [8], 113%; in assay [9], 102%; in assay [10], 105%; in [11], 96.2%; in assay [12] it was 94.4%. For the same compound, the growth is 104% in assay [13]; 97.2% in [14]; 98.9% in assay [15]; 108% in assay [16]; 98.7% in assay [17].

For the compound `O=C(Nc1cccc(NC(=O)C2CCCCC2)c1)c1ccccn1`, the growth in [1] is 88.9%; in assay [2] it was 105%; in assay [3], 104%; in assay [4] it was 105%; in assay [5] it was 101%; in assay [6] it was 102%. Further, the growth in [7] is 98.7%; in assay [8] it was 104%; in assay [9], 111%; in assay [10], 93.8%; in assay [11] it was 95.7%; in [12], 102%. Besides, the growth in [13] was 102%; in assay [14] it was 86.4%; in [15], 93.6%; in assay [16], 87.4%; in assay [17], 98.6%.

For `COc1ccc(/C=C/C(=O)c2ccc(NC(=O)CSc3nnc(-c4cc(-c5ccccc5)nc5ccccc45)n3-c3ccccc3)cc2)cc1`, the growth in assay [1] was 79.7%; in assay [2], 96.6%; in assay [3] it was 93.5%; in assay [4] it was 93.4%; in assay [5], 96%; in assay [6] it was 109%. For the same compound, the growth in [7] is 111%; in [8], 102%; in assay [9], 93.1%; in assay [10], 97.1%; in assay [11] it was 80.3%; in [13], 97.9%. In addition, the growth in assay [18] is 96.6%; in assay [14] it was 93.7%; in [15] it was 98.7%; in [16], 107%; in [17], 89.5%.

Turning to `CN(C)c1ccc(/C=C/C(=O)c2ccc(Nc3nc(Nc4ccc(F)cc4)nc(Nc4ccc(Cl)cc4)n3)cc2)cc1`, the growth in assay [1] was 4.77% (active); in [2], 30.5%; in assay [3], 48.8%; in assay [4], 74.2%; in assay [5], 76.5%; in assay [6], 108%. In addition, the growth in assay [7] was 72.4%; in [8] it was 89.2%; in assay [9], 77.2%; in [10], 66.4%; in assay [11], 50.4%; in [12], 75.7%. Besides, the growth in assay [13] is 56.2%; in assay [14] it was 56.7%; in [15] it was 58.7%; in assay [16], 111%; in assay [17], 73.8%.

Regarding `O=C1NC(=C(Cl)Cl)/C(=N/S(=O)(=O)NCCc2c[nH]c3ccccc23)N1`, the growth was 53.3% in [1]; 14.8% in assay [2]; 92.9% in assay [3]; 48.3% in [4]; 58.6% in assay [5]; 62.2% in assay [6]. Also, the growth in assay [7] is 98.7%; in assay [8], -25.8% (active); in [9], 27.3%; in assay [10], 67.9%; in assay [11], 47.1%; in [12], 9.16% (active). Besides, the growth in assay [13] was 25.1%; in [14], 14.2%; in [15], 34.9%; in assay [16], 98.3%; in assay [17], -4.6% (active).

For `COc1ccc(C(O)c2cc3c(N)c(C(=O)Nc4cccc(Cl)c4)sc3nc2C)cc1` (centres undefined), the growth is 13.2% in [1]; 15.8% in assay [2]; 13.5% in assay [3]; 28.5% in assay [4]; 50.7% in [5]; 19% in assay [6]. For the same compound, the growth in assay [7] is 24.5%; in assay [8], 7.47% (active); in assay [9], -8.06% (active); in assay [10], 13.2%; in [11] it was 42.2%; in [12] it was 38.3%. Besides, the growth in assay [13] was 0.877% (active); in [14] it was 15.1%; in [15] it was 10.3%; in assay [16], -19.9% (active); in assay [17], 9.91% (active).

Consider `CCNC(=O)Oc1ccc(/C(=C(/C)Cc2ccc(OC)cc2)c2ccc(OCCN3CCCC3)cc2)cc1`, for which the growth in assay [1] was 6.92% (active); in [2], 44%; in [3], 89.8%; in assay [4], 83.8%; in [5], 74.1%; in [6], 88%. Besides, the growth in [7] was 88%; in assay [8], 77.5%; in [9], 70.9%; in assay [10], 85.9%; in [11] it was 42.7%; in assay [12], 85.9%. Also, the growth was 61.2% in [13]; 29% in [14]; 44% in assay [15]; 71.2% in assay [16]; 71.5% in assay [17].

For `CCCCCCC(=O)Nc1ncc(Cc2ccc(C)cc2)s1`, the growth in assay [1] is 20.4%; in assay [2], 40.1%; in assay [3], 45.5%; in assay [4], 58.1%; in [5] it was 50.1%; in assay [6], 31.8%. Also, the growth in [7] was 44.2%; in assay [8], 8.65% (active); in assay [9] it was 21.7%; in assay [10] it was 29%; in [11], 35.4%; in assay [12], 59.1%. For the same compound, the growth in assay [13] was -25.9% (active); in [14], 24.7%; in [15], 33.3%; in assay [16], 70.3%; in assay [17] it was 30.7%.

As for `Cc1cccc(NC(=O)CSc2nc3ccc([N+](=O)[O-])cc3[nH]2)c1`, the growth is 96.2% in [1]; 55.5% in assay [2]; 83.6% in [3]; 99.2% in [4]; 59.3% in assay [5]; 88.2% in assay [6]. In addition, the growth is 87.4% in assay [7]; 72.7% in assay [8]; 83.4% in assay [9]; 74.4% in assay [10]; 51.8% in [11]; 100% in assay [12]. The growth in [13] was 72%; in [14] it was 86.5%; in assay [15], 70%; in assay [16], 96.9%; in assay [17], 81.9%.

For `CCCCCCCCCCCCCCCCCCOc1ccccc1CC(=O)OCC[N+]1(C)CCOCC1`, the growth in [1] was 50.7%; in assay [2], 59.7%; in assay [3] it was 41%; in [4], 63.1%; in [5] it was 60.5%; in [6] it was 100%. Moreover, the growth in assay [7] was -9.88% (active); in [8] it was 65.4%; in assay [9], 55.1%; in assay [10] it was 104%; in [11], 84.9%; in assay [12], 82.9%. The growth was 82.4% in assay [13]; 79.8% in assay [14]; 65.6% in assay [15]; 71.8% in assay [16]; 65.8% in [17].

Take `Cc1c(N2CN3C[C@H](C)N4CN(c5c(C)n(C)n(-c6ccccc6)c5=O)CN5C[C@@H](C)N(C2)C3C54)c(=O)n(-c2ccccc2)n1C` (some centres undefined): the growth in assay [1] is 38.1%; in [2], 96%; in assay [3], 104%; in [4] it was 106%; in [5], 103%; in assay [6], 99.2%. Moreover, the growth in [7] was 102%; in [8] it was 100%; in [9], 95.9%; in assay [10], 97.2%; in assay [11], 105%; in [12], 113%. For the same compound, the growth was 105% in assay [13]; 94.9% in assay [14]; 96.9% in assay [15]; 106% in [16]; 104% in [17].

Turning to `COc1ccc(C2C(C#N)=C(N)Oc3c2sc2c(Br)cccc32)cc1` (centres undefined), the growth in assay [1] was 8.82% (active); in assay [2] it was 12.5%; in [3], 35.1%; in assay [4] it was 50.5%; in assay [5] it was 64.4%; in [6], 35.2%. In addition, the growth in [7] is 42.7%; in assay [8], 10.6%; in assay [9] it was 41.8%; in [10] it was 6.27% (active); in [11], 27.2%; in [13] it was -18.1% (active). In addition, the growth in [18] is 32%; in assay [14] it was 13.1%; in assay [15] it was 22.4%; in assay [16], 56.8%; in assay [17], 27.5%.

Regarding `CCOC(=O)c1c(-c2ccc(Cl)cc2)c(C#N)c2c(C#N)c(N)nn2c1N`, the growth is 11.9% in assay [1]; 49.3% in assay [2]; 75.9% in assay [3]; 83.4% in [4]; 77.3% in assay [5]; 84.1% in assay [6]. The growth in assay [7] is 62.2%; in assay [8] it was 65.4%; in [9], 75.3%; in assay [10], 63.1%; in assay [11] it was 46.5%; in assay [13], 5.38% (active). Besides, the growth is 52.6% in assay [18]; 37.6% in [14]; 59.5% in assay [15]; 83.6% in assay [16]; 58.7% in assay [17].

As to `CCc1ccc(CCC(=O)Nc2ncc(Cc3ccc(Cl)cc3)s2)o1`, the growth in assay [1] is 18.4%; in assay [2] it was 31.5%; in assay [3] it was 31.3%; in assay [4], 52.1%; in assay [5], 63.8%; in assay [6], 37.4%. Moreover, the growth in assay [7] is 34.8%; in [8], 1.07% (active); in assay [9], 2.63% (active); in assay [10], 17.3%; in assay [11], 37%; in [12], 61.3%. Moreover, the growth in assay [13] was -64.3% (active); in assay [14], 20%; in assay [15], 29.3%; in assay [16], 46.9%; in assay [17] it was 21.6%.

Take `O=C(O)C1CN(c2cccc(Cl)c2)N(c2cccc(Cl)c2)C1=O` (centres undefined): the growth in [1] was 85%; in [2], 107%; in assay [3], 93.2%; in [4], 75.3%; in assay [5], 96%; in [6] it was 88.9%. Also, the growth was 89.8% in [7]; 87.1% in assay [8]; 91% in assay [9]; 93.9% in assay [10]; 88.9% in [11]; 94.2% in assay [13]. Further, the growth in assay [18] was 97.8%; in [14], 91.8%; in [15], 97.4%; in [16], 103%; in assay [17] it was 81.3%.
